Drawing on PubChem BioAssay (Tox21), this text covers Potency, max activation and outcome for five molecules.

Experiment [1] is described as follows: Human pregnane X receptor (PXR) small molecule agonists, qHTS cell viability counter screen (AID 1346977). Also: nearly all actives have a fitted effect of over 50% in size. Also: potency is read from the fitted curve at half-maximal effect. The essentials:
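Same-well viability read: CellTiter-Fluor added after 23 hr compound exposure, fluorescence measured 1 hr later. Cells were PXR-Luc HepG2 seeded at 2,000/well in 5% charcoal-stripped FBS medium, rested 5 hr before dosing at 37 C.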

The nature of experiment [2]: Caspase-3/7 induction in HepG2 cells by small molecules, qHTS assay (AID 1346978). Also: nearly all actives have a fitted effect of over 15% in size. An outline of the steps:
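Wild-type HepG2 cells (2,000/well) were settled 5 h at 37 C, 5% CO2, then exposed to compounds in DMSO for 17 h. Caspase-3/7 activity was read by luminescence 30 min after adding Caspase-Glo 3/7 reagent at room temperature.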
(In qHTS, concentration-response curves come from the screen itself.)

Experiment [3] is described as follows: Caspase-3/7 induction in CHO-K1 cells by small molecules, qHTS cell viability counter screen (AID 1346979). Also: nearly all actives have a fitted effect of over 35% in size. Also: potency is read from the fitted curve at half-maximal effect. The essentials: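 Cytotoxicity counter screen: CellTiter-Fluor added to compound-treated wild-type CHO-K1 cells at 16 h (37C, 5% CO2), fluorescence measured 1 h later; same wells as caspase-3/7 measurement.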
The nature of experiment [4]: Caspase-3/7 induction in CHO-K1 cells by small molecules, qHTS assay (AID 1346980). Also: nearly all actives have a fitted effect of over 15% in size. The essentials:
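Wild-type cells were seeded at 1,500 per well and settled 5 hr at 37 C, 5% CO2, then exposed to DMSO-dissolved compounds for 17 hr. Caspase-Glo 3/7 reagent was added, and luminescence was read after 30min at room temperature.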

A short description of experiment [5]: Caspase-3/7 induction in HepG2 cells by small molecules, qHTS cell viability counter screen (AID 1346981). Also: nearly all actives have a fitted effect of over 30% in size. Also: potency is read from the fitted curve at half-maximal effect. The essentials:
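Wild-type HepG2 cells, 2,000/well, settled 5 hr at 37 C, 5% CO2 before compound addition. Viability read by CellTiter-Fluor fluorescence, reagent added after 16 hr compound exposure, then 1 hr at 37C, in the same wells as the caspase read.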

For experiment [6], the target named is Nuclear receptor subfamily 1 group I member 2 (Homo sapiens) (UniProt O75469). Description: Human pregnane X receptor (PXR) small molecule agonists, qHTS assay (AID 1346982). Also: nearly all actives have a fitted effect of over 35% in size. Also: potency is read from the fitted curve at half-maximal effect. The essentials:
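PXR-Luc HepG2 reporter cells (CYP3A4-driven luciferase) in 5% charcoal-stripped FBS medium, plated 5 h before compound addition, then treated 24 h at 37C. Luciferase read by ONE-Glo luminescence after 30 min at room temperature.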

The target in experiment [7] is Nuclear receptor subfamily 1 group I member 2 (Rattus norvegicus) (UniProt Q9R1A7). Nature of the experiment: Rat pregnane X receptor (rPXR) activation by small molecules, qHTS assay (AID 1346983). Also: nearly all actives have a fitted effect of over 20% in size. The note with it: rPXR luciferase reporter cells, One-Glo luminescence, 24 h; stronger effect = higher value. The essentials: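 Cell-based rPXR luciferase reporter assay, 2,000 cells per well, rested 5hr at 37 C before compound addition in DMSO, then 24 hr at 37 C. One-Glo reagent was added and luminescence read after 30 min at room temperature.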

For experiment [8], the target named is Nuclear receptor subfamily 1 group I member 2 (Homo sapiens) (UniProt O75469). Nature of the experiment: CYP3A4 induction through human pregnane X receptor (PXR) by small molecules, qHTS assay (AID 1346984). Also: nearly all actives have a fitted effect of over 40% in size. Also: potency is read from the fitted curve at half-maximal effect. The essentials: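 DPX-2 HepG2 cells carrying a PXR response element and CYP3A4-promoter luciferase construct, treated with compounds 24 hr at 37C. Then P450-Glo CYP3A4 Luciferin-IPA substrate (3uM final) for 3 hr at 37C, One-Glo added, luminescence read.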
Chain of Nuclear receptor subfamily 1 group I member 2 (Homo sapiens) (O75469 whole entry, looked up): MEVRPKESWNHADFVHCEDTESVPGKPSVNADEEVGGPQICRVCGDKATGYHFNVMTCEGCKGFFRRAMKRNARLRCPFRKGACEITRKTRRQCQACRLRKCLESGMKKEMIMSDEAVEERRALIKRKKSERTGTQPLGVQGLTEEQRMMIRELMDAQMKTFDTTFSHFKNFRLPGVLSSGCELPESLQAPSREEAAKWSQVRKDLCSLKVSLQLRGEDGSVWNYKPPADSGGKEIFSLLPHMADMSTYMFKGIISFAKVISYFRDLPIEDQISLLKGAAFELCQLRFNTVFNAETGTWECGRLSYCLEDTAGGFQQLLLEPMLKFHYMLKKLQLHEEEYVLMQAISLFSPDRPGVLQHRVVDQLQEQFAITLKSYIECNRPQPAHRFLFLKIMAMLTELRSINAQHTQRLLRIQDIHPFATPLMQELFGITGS

Experiment [9] has the same target. Description: Human pregnane X receptor (PXR) activation by small molecules, qHTS assay (AID 1346985). Also: nearly all actives have a fitted effect of over 40% in size. An outline of the steps:
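DPX-2 cells (HepG2 co-transfected with a PXR response element and a CYP3A4-promoter luciferase construct) were seeded at 2,000 per well, rested 5 hr at 37C, then exposed to DMSO-dissolved compounds for 24 hr. Activation was read as luciferase luminescence.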

Experiment [10] concerns the target Acetylcholinesterase (Homo sapiens) (UniProt P22303). Nature of the experiment: Acetylcholinesterase (AChE) small molecule antagonists: colormetric cell-based qHTS assay (AID 1347395; calls by dose curve; also: nearly all actives have a fitted effect of over 30% in size). An outline of the steps: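 Colorimetric readout: DTNB quantifies thiocholine from acetylthiocholine hydrolysed by endogenous AChE of SH-SY5Y cells (2,000/well, plated overnight). Compound pretreatment 30 min, substrate incubation 90 min, both 37 C.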

For experiment [11] the target is unchanged. Nature of the experiment: Acetylcholinesterase (AChE) small molecule antagonists: enzyme-based qHTS assay (AID 1347397; calls by dose curve; also: nearly all actives have a fitted effect of over 55% in size). The note with it: Potency: AChE enzyme activity inhibition. The essentials: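 Human recombinant acetylcholinesterase; substrate acetylthiocholine; thiocholine quantified with DTNB (colorimetric). Compound preincubation 30 min RT; reaction 10 min RT.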

For experiment [12] the target is unchanged. Nature of the experiment: Acetylcholinesterase (AChE) small molecule antagonists: fluorescence cell-based qHTS assay (AID 1347398; calls by dose curve; also: nearly all actives have a fitted effect of over 50% in size). Conditions: Potency: AChE activity. The essentials: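 Thiocholine generated from acetylthiocholine by SH-SY5Y cell AChE is detected with Thiolite Green (Ex/Em 490/520 nm) after 40 min at room temperature, following 30 min compound pretreatment at 37 C.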

The target is the same in experiment [13]. Nature of the experiment: Acetylcholinesterase (AChE) small molecule antagonists: enzyme-based qHTS assay with human liver microsomes (AID 1347399; calls by dose curve; also: nearly all actives have a fitted effect of over 60% in size). Conditions: Potency: qHTS inhibition. The essentials: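 Recombinant human AChE (50 mU/mL in the enzyme mix) and human liver microsomes (0.25 mg/mL final) were preincubated with compound and NADPH (0.25 mg/mL final) for 30 min at 37 C. Acetylthiocholine/DTNB was then added; thiocholine was read colorimetrically after 10 min at room temperature.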

Experiment [14] addresses Cytochrome P450 2D6 (Homo sapiens) (UniProt P10635). Nature of the experiment: Cytochrome P450 Family 2 Subfamily D Member 6 (CYP2D6) small molecule antagonists: luciferase reporter qHTS assay (AID 1671196). Also: nearly all actives have a fitted effect of over 50% in size. Also: potency is read from the fitted curve at half-maximal effect. An outline of the steps: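 Cell-free P450-Glo system: CYP2D6 with proluciferin substrate was pre-incubated with compound for 10 min, then reacted with NADPH regeneration for 1 h at room temperature. Luciferin product was detected after 20 min, and data were reported as relative luminescence units.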
For orientation: A reporter such as luciferase makes a cellular process visible.

For experiment [15], the target named is Cytochrome P450 2C19 (Homo sapiens) (UniProt P33261). Nature of the experiment: Cytochrome P450 Family 2 Subfamily C Member 19 (CYP2C19) small molecule antagonists: luciferase reporter qHTS assay (AID 1671197). Also: nearly all actives have a fitted effect of over 65% in size. Also: potency is read from the fitted curve at half-maximal effect. An outline of the steps: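 Inhibition of CYP2C19 was scored from loss of luminescence in a P450-Glo proluciferin substrate assay, NADPH-started and run 1 h at 37C, with ketoconazole as positive control.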
Chain of Cytochrome P450 2C19 (Homo sapiens) (P33261 whole entry, looked up): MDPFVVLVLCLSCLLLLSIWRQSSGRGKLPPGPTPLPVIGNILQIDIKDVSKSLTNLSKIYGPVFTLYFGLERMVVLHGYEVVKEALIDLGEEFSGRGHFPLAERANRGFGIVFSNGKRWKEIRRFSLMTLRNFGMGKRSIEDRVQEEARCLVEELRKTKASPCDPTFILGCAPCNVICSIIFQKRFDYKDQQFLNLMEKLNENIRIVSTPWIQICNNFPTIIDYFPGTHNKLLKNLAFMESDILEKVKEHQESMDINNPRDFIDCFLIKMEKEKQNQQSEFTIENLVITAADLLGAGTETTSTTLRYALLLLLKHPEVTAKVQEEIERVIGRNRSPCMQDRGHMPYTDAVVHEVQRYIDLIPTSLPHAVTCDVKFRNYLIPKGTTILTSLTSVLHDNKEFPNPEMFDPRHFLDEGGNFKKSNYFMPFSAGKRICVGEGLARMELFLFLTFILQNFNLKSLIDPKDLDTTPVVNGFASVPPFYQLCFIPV

The target of experiment [16] is Cytochrome P450 2C9 (Homo sapiens) (UniProt P11712). Nature of the experiment: Cytochrome P450 Family 2 Subfamily C Member 9 (CYP2C9) small molecule antagonists: luciferase reporter qHTS assay (AID 1671198). Also: nearly all actives have a fitted effect of over 50% in size. Also: potency is read from the fitted curve at half-maximal effect. The essentials:
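CYP2C9 activity was measured with a P450-Glo proluciferin substrate. Enzyme–substrate mix was held with compound for 10 min at room temperature, then NADPH regeneration solution was added for 1 h at 37C. Luciferin product was read as luminescence.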

Experiment [17] has as its target Cytochrome P450 1A2 (Homo sapiens) (UniProt P05177). Nature of the experiment: Cytochrome P450 Family 1 Subfamily A Member 2 (CYP1A2) small molecule antagonists: luciferase reporter qHTS assay (AID 1671199). Also: nearly all actives have a fitted effect of over 50% in size. Also: potency is read from the fitted curve at half-maximal effect. The essentials:
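P450-Glo CYP1A2 enzyme–proluciferin substrate mix with compound 10 min at room temperature, then NADPH regeneration 1 h at room temperature. Luciferin detection reagent added, luminescence read after 20 min; furafylline positive control.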

The target of experiment [18] is Voltage-gated inwardly rectifying potassium channel KCNH2 (Homo sapiens) (UniProt Q12809). Nature of the experiment: Human Ether-a-go-go-Related Gene (hERG) channel small molecule antagonists: fluorescence cell-based qHTS assay (AID 1671200). Also: nearly all actives have a fitted effect of over 50% in size. Also: potency is read from the fitted curve at half-maximal effect. The essentials:
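Thallium flux as potassium surrogate: FluxOR II dye loaded 1 h at room temperature into hERG-expressing U2OS cells, then stimulus buffer added after 10 min. Kinetic 480 nm excitation/540 nm emission read, 2 min.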

In experiment [19] the target is Cytochrome P450 3A4 (Homo sapiens) (UniProt P08684). Nature of the experiment: Cytochrome P450 Family 3 Subfamily A Member 4 (CYP3A4) small molecule antagonists: luciferase reporter qHTS assay (AID 1671201). Also: nearly all actives have a fitted effect of over 50% in size. Also: potency is read from the fitted curve at half-maximal effect. The essentials: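 Recombinant human CYP3A4 converts a proluciferin substrate to luciferin over 1 h at room temperature after NADPH regeneration solution is added (compound preincubated 10 min); detection reagent stops reaction, luminescence read 20 min later as relative units.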
Chain of Cytochrome P450 3A4 (Homo sapiens) (P08684 whole entry, looked up): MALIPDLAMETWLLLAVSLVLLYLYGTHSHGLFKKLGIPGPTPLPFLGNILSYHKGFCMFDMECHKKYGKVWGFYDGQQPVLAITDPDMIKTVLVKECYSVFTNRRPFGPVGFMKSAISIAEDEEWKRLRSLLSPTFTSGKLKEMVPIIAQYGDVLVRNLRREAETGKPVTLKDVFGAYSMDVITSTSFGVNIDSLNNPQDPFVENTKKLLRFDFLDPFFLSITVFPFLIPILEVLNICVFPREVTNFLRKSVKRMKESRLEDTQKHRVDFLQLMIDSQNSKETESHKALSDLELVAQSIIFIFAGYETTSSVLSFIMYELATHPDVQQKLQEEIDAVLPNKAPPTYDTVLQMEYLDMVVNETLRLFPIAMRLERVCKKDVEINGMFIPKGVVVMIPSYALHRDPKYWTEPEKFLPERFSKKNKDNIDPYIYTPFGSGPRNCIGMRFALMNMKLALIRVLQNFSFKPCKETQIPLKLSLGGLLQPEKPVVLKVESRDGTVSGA

Several values for one entry are separate records, joined by “and”; a condition that tells them apart may be missing. Equal values may be shown once. Results filed as inconclusive are left out. Some compounds were tested as several samples or in several runs, with calls that do not always agree. Activity calls are given as the source filed them. Unless noted, calls follow the shape of the dose curve; as a rule, active = well fitted curve in the direction sought with a large enough effect in the repeat runs; inconclusive = weak or mixed curves; inactive = no such curve, though single readings can be large; an effect the other way counts as inactive or inconclusive.
% is scaled to controls: 0 for no effect and ±100 for the full control effect.

Chain of Cytochrome P450 2C9 (Homo sapiens) (P11712 whole entry, looked up): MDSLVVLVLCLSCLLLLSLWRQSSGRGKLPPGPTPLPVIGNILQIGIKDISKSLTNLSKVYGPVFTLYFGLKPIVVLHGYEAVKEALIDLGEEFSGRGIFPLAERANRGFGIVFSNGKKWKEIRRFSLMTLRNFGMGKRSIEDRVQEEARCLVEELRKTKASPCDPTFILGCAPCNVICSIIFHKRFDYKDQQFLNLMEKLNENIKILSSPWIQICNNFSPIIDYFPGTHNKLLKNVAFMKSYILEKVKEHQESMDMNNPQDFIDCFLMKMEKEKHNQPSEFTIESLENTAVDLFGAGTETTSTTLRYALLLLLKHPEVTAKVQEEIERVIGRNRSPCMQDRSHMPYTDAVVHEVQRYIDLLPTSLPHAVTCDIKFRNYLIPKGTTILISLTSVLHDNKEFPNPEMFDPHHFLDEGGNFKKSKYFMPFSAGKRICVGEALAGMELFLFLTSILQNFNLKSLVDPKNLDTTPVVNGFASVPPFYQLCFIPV
Chain of Cytochrome P450 2D6 (Homo sapiens) (P10635 whole entry, looked up): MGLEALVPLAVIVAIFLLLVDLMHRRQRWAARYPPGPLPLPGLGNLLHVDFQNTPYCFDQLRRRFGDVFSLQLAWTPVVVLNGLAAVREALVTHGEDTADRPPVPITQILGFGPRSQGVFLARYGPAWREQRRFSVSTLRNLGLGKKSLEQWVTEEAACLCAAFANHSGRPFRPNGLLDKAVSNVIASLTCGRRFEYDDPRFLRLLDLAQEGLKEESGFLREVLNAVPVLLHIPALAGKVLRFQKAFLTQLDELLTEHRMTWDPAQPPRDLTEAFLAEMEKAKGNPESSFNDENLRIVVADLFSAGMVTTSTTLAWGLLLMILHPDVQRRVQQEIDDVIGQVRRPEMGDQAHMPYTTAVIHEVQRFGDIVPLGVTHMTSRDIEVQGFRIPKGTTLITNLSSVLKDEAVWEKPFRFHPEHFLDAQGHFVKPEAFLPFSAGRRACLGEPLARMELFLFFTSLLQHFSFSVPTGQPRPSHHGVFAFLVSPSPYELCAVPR
Chain of Acetylcholinesterase (Homo sapiens) (P22303 whole entry, looked up): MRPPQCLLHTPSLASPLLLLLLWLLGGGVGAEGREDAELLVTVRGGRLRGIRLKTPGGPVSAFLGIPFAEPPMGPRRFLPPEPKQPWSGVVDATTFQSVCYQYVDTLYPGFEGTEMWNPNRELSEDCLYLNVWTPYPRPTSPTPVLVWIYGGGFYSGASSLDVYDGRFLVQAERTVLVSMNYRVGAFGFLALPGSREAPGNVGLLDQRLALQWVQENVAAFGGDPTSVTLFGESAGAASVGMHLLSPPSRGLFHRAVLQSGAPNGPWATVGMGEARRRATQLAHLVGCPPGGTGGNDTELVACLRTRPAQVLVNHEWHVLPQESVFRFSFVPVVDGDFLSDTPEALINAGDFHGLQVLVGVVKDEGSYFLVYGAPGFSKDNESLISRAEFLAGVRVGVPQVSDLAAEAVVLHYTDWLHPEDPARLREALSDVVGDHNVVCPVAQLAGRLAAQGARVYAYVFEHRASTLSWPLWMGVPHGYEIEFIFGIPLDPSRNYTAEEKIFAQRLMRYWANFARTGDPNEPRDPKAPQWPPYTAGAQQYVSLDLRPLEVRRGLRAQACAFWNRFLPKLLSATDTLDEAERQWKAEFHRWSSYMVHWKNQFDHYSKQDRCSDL
Chain of Voltage-gated inwardly rectifying potassium channel KCNH2 (Homo sapiens) (Q12809 whole entry, looked up): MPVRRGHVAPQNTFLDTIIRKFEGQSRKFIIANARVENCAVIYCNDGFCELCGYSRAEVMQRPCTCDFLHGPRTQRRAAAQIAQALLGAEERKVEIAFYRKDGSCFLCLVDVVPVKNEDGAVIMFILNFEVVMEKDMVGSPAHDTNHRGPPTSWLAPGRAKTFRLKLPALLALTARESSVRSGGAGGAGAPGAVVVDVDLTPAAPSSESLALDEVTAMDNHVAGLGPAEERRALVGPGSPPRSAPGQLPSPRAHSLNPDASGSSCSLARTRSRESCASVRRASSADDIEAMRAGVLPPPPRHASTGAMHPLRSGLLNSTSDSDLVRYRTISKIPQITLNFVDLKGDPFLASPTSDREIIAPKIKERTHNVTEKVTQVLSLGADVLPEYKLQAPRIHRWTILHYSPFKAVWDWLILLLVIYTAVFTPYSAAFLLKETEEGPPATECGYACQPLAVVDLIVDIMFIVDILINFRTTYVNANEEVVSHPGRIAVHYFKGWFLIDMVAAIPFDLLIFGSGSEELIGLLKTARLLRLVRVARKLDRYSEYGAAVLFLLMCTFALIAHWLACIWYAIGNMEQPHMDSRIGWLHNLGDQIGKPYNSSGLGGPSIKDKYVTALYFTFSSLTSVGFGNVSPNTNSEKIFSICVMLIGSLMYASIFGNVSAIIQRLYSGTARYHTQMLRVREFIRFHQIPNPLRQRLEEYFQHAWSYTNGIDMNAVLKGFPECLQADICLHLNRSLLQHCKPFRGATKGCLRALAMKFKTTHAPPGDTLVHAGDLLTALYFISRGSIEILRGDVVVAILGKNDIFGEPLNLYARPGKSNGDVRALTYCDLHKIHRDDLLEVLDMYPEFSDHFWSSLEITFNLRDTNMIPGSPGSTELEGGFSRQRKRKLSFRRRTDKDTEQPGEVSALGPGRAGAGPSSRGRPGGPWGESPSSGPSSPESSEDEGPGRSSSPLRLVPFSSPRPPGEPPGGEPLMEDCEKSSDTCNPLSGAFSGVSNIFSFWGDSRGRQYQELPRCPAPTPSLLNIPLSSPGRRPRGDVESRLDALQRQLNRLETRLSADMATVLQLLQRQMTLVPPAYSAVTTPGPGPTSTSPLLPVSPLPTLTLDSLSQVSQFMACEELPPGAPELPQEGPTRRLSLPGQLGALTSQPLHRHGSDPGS
Chain of Cytochrome P450 1A2 (Homo sapiens) (P05177 whole entry, looked up): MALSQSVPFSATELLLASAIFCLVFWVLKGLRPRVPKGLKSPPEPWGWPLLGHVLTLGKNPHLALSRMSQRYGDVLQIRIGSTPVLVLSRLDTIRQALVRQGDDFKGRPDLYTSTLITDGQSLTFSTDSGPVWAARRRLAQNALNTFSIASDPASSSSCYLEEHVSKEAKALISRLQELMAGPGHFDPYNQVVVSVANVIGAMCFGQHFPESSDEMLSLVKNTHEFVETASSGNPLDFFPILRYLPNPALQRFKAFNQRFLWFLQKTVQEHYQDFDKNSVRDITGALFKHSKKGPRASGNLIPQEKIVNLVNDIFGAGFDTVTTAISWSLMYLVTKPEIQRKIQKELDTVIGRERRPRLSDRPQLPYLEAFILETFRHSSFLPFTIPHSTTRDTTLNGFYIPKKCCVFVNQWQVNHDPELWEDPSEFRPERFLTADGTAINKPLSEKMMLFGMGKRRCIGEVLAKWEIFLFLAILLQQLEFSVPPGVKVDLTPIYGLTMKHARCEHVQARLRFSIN

For the molecule `O=[N+]([O-])/N=C1\NCCN1Cc1ccc(Cl)nc1`, the Potency entry in experiment [1], in [2], in experiment [3], in [4], in [5] and in experiment [6] was “inactive” throughout. The Potency entry in experiment [8], in [10], in experiment [11], in [12], in [13] and in experiment [14] was “inactive” throughout. The Potency result in experiment [15], in [16], in experiment [17], in experiment [18] and in experiment [19] was “inactive” throughout. Further, the max activation in experiment [7] is -0.749% (inactive). The call in [9] was inactive.

`CC(C)Nc1ccc(Nc2ccccc2)cc1`: the Potency in experiment [1] is 20 µM (active) and 27.3 µM (active); in experiment [3], 24.2 µM (active) and 38.6 µM (active); in [5], 38.4 µM (active) and 61.1 µM (active); in experiment [6], 4.31 µM (active) and 5.45 µM (active); in experiment [8], 14.1 µM (active); in [14] it was 8.91 µM (active) and 10 µM (active). Also, the Potency in experiment [15] is 3.16 µM (active) and 3.99 µM (active); in experiment [16], 501 nM (active) and 1.12 µM (active); in [17] it was 35.5 µM (active) and 35.6 µM (active); in experiment [18], 24.4 µM (active); in [19] it was 12.6 µM (active) and 28.3 µM (active). The Potency result in experiment [2], in experiment [4], in [10], in experiment [11] and in [13] was “inactive” in each case.

On to `[CH3][Sn]([Cl])([Cl])[Cl]`, for which the Potency entry in experiment [1], in experiment [2], in experiment [3], in experiment [4], in experiment [5] and in [6] was “inactive” each time. In addition, the Potency entry in experiment [10], in [11], in [12], in [13], in experiment [15] and in experiment [16] was “inactive” in each case. In addition, the Potency entry in [17], in experiment [18] and in experiment [19] was “inactive” throughout. Besides, the Potency in experiment [14] was 32.4 µM (active) and inactive.

On to `C[N+](C)(C)CC(=O)O`, for which the Potency entry in experiment [1], in experiment [2], in [3], in experiment [4], in [5] and in [6] was “inactive” throughout. In addition, the Potency result in [8], in experiment [10], in experiment [11], in [12], in [13] and in experiment [14] was “inactive” each time. In addition, the Potency result in experiment [15], in experiment [16], in [18] and in experiment [19] was “inactive” each time. In addition, the max activation in experiment [7] was -1.07% (inactive). In addition, in experiment [9], the call was inactive. Besides, the Potency result in experiment [17] is “inactive and 17.4 µM (active)”.

Take `O=[N+]([O-])c1ccc(Nc2ccccc2)cc1`: the Potency is 39.8 µM (active) and 48.6 µM (active) in experiment [1]; 48.9 µM (active) and 48.6 µM (active) in [3]; 48.9 µM (active) and 24.3 µM (active) in [5]; 30.9 µM (active) and 48.6 µM (active) in experiment [6]; 32 µM (active) and 35.6 µM (active) in experiment [14]; 8.03 µM (active) and 20 µM (active) in experiment [15]. The Potency is 32 µM (active) and 35.6 µM (active) in experiment [16]; 12.7 µM (active) and 22.4 µM (active) in experiment [17]. Further, the Potency result in experiment [2], in experiment [4], in [10], in experiment [11], in [12] and in experiment [13] was “inactive” in each case. Besides, the Potency result in experiment [18] and in experiment [19] was “inactive” in each case.
